Experimental data as given in PubChem BioAssay (Tox21).
Results filed as inconclusive are left out. Entries that show only a call come without a potency. Active and inactive are the calls of the source. Unless noted, calls come from the whole dose curve; as a rule, active = well fitted cell-killing curve with a large enough effect in the repeat runs; inconclusive = weak or mixed curves, or effect the other way; inactive = no such curve, though single readings can be large or run the other way.

Target: Peroxisome proliferator-activated receptor gamma (Homo sapiens) (UniProt P37231)
Test: qHTS assay to identify small molecule agonists of the peroxisome proliferator-activated receptor gamma (PPARg) signaling pathway (AID 743094; active = well fitted activation curve with a large enough effect in the signal ratio in the repeat runs, not every such curve was filed as active; the % refers to the signal ratio; note: potency is the fitted concentration of half-maximal effect)
Conditions: HEK293H PPARg-UAS-bla, beta-lactamase FRET ratio, 17 h; series mostly up to 57 µM
Method in brief: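 Agonism was assessed in a beta-lactamase reporter system, HEK293H cells with a stably integrated UAS-bla construct under PPARg control; the 17 h treatment at 37C preceded a 1 h room-temperature FRET substrate read.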

Chain of Peroxisome proliferator-activated receptor gamma (Homo sapiens) (P37231 whole entry, looked up): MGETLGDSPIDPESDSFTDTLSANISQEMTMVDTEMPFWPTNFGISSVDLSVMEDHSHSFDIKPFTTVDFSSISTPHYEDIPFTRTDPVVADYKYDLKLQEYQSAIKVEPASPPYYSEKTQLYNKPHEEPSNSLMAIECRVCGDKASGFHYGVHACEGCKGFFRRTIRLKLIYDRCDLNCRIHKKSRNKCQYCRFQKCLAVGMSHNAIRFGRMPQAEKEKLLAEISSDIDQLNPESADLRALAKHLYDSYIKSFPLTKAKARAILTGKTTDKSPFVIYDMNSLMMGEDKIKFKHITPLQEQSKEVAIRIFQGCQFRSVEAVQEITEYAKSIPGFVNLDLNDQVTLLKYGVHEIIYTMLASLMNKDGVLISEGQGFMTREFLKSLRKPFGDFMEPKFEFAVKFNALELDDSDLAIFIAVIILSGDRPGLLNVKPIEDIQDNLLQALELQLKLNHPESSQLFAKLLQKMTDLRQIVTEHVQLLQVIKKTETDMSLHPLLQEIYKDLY

Structure (SMILES)	Potency
CC1=C(CC=O)C(C)(C)CCC1	inactive
O=C(/C=C/c1ccccc1)OCCc1ccccc1	inactive
CN1C(=O)OC(C)(C)C1=O	inactive
CCN(CC)CCNC(=O)COc1ccc(OC)cc1	inactive
Cc1ccc(CO)cc1	inactive
NC1[C@H]2CN(c3nc4c(cc3F)c(=O)c(C(=O)O)cn4-c3ccc(F)cc3F)C[C@@H]12 (stereo partly specified)	23.9 µM (active)
O=C1c2ccccc2C(=O)C1c1nc2ccccc2c(Br)c1O	inactive

Target: Peroxisome proliferator-activated receptor gamma (Homo sapiens) (UniProt P37231)
Test: qHTS assay to identify small molecule antagonists of the peroxisome proliferator-activated receptor gamma (PPARg) signaling pathway (AID 743191; calls by dose curve; note: nearly all actives have a fitted effect of over 30% in size; note: potency is the fitted concentration of half-maximal effect)
Conditions: HEK293H PPARg-UAS-bla, beta-lactamase ratio, antagonist, 17 h; series mostly up to 62.6 µM
Method in brief: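 GeneBLAzer PPARg UAS-bla HEK293H cells, 5 h post-plating, exposed to compounds 17 h at 37C. LiveBLAzer B/G FRET substrate added for 1 h at room temperature; beta-lactamase reporter read by fluorescence intensity.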

Structure (SMILES)	Potency
CC1CC(C)C(=O)C1=O (stereo unspecified)	inactive
CCCCCCCCN	inactive
CC(C)=CCC1C(=O)N(c2ccccc2)N(c2ccccc2)C1=O	4.22 µM (active)
Cc1ccc(OC(=O)c2ccccc2O)cc1	inactive
COc1cc(N)c(Cl)cc1C(=O)NC1CCN(CCCOc2ccc(F)cc2)CC1OC (stereo unspecified)	inactive
O=C(/C=C/c1ccccc1)OCCc1ccccc1	inactive

Test system: not listed separately
Test: qHTS assay to identify small molecule antagonists of the peroxisome proliferator-activated receptor gamma (PPARg) signaling pathway - cell viability counter screen (AID 743194); note: nearly all actives have a fitted effect of over 55% in size
Conditions: PPARg-bla HEK293H viability, CellTiter-Glo luminescence, 17 h, co-treated with 50 nM rosiglitazone; series mostly up to 62.6 µM
Method in brief: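 Cytotoxicity counter screen in PPARg-bla HEK293H cells, same wells as reporter assay. Compounds plus 50 nM rosiglitazone (final) for 17 h at 37 C, then viability read by CellTiter-Glo luminescence.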

Structure (SMILES)	Potency
Brc1cc(Br)c(Oc2cc(Br)c(Br)cc2Br)cc1Br	inactive
CC1CC(C)C(=O)C1=O (stereo unspecified)	inactive
CCCCN1CCCC1C(=O)Nc1c(C)cc(C)cc1C (stereo unspecified)	inactive
O=C(OCC(O)CO)c1ccccc1Nc1ccnc2cc(Cl)ccc12 (stereo unspecified)	inactive
CCCCCCCCN	inactive
O=Cc1c2ccccc2c(Cl)c2ccccc12	inactive
CCC=CC#N	inactive
C=CC(=O)[O-].C=CC(=O)[O-].[Zn+2]	inactive
CC(C)=CCC1C(=O)N(c2ccccc2)N(c2ccccc2)C1=O	inactive
CO/N=C(/C(=O)N[C@@H]1C(=O)N2C(C(=O)O)=C(COC(N)=O)CS[C@H]12)c1ccco1	inactive
C=C1CCC2CC1C2(C)C (stereo unspecified)	inactive
Cc1ccc(OC(=O)c2ccccc2O)cc1	inactive
O=C(O)CCC(=O)C(=O)O	inactive
C=C1c2cccc(O)c2C(O)=C2C(=O)[C@]3(O)C(O)=C(C(N)=O)C(=O)[C@@H](N(C)C)[C@@H]3[C@@H](O)[C@H]12	inactive
CC(C)C=O	inactive
CN1C(C(=O)Nc2ccccn2)=C(O)c2sccc2S1(=O)=O	inactive
Cc1cscn1	inactive
CCC(OCCCOC)OC(C)=O (stereo unspecified)	inactive
CC/C=C1/OC(=O)c2ccccc21	inactive

Structure (SMILES)	Potency
CCOC(=O)C1=C(C)NC(C)=C(C(=O)OC)C1c1cccc(Cl)c1Cl (stereo unspecified)	inactive
COc1cc(N)c(Cl)cc1C(=O)NC1CCN(CCCOc2ccc(F)cc2)CC1OC (stereo unspecified)	inactive
C=C(C)C(=O)OCCOCCOC(=O)C(=C)C	inactive
CC(=O)Oc1ccc([N+](=O)[O-])cc1CCl	inactive
O=C(Nc1cccc2c(=O)cc(-c3nn[nH]n3)oc12)c1ccc(OCCCCc2ccccc2)cc1	inactive
Cc1ccccc1N=C(N)Nc1ccccc1C	inactive
CCOC(=O)OC(C)OC(=O)[C@@H]1N2C(=O)[C@@H](NC(=O)[C@H](N)c3ccccc3)[C@H]2SC1(C)C (stereo partly specified)	inactive
CC1=Nc2ccc3ccccc3c2C1(C)C	inactive
CC(C)c1nc(CN(C)C(=O)N[C@H](C(=O)N[C@@H](Cc2ccccc2)C[C@H](O)[C@H](Cc2ccccc2)NC(=O)OCc2cncs2)C(C)C)cs1	inactive
CC1=C(CC=O)C(C)(C)CCC1	inactive
O=C(/C=C/c1ccccc1)OCCc1ccccc1	inactive
CN1C(=O)OC(C)(C)C1=O	inactive
CCN(CC)CCNC(=O)COc1ccc(OC)cc1	inactive
CC1CC(OC(=O)C(O)c2ccccc2)CC(C)(C)N1C (stereo unspecified)	inactive
Cc1ccc(CO)cc1	inactive
NC1[C@H]2CN(c3nc4c(cc3F)c(=O)c(C(=O)O)cn4-c3ccc(F)cc3F)C[C@@H]12 (stereo partly specified)	inactive
O=C1c2ccccc2C(=O)C1c1nc2ccccc2c(Br)c1O	inactive
CC(C)(O)c1ccc(CNC(=O)c2cccnc2Oc2ccc3nonc3c2)cc1	inactive
CCCCCCCCCCC(=O)O	inactive
